The nature of the experiment: High-throughput drug toxicity screening in the BPDCN cell line Gen2.2 (AID 1224824).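 Further: cells exposed to compounds for 48 h before reading.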 As to conditions: Gen2.2 BPDCN cells; at 45.8 µM (top of the series) unless noted. The procedure, abridged: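 CellTiter-Glo luminescence after 48 h compound exposure of Gen2.2 cells; percent activity set with DMSO as 100% and bortezomib (9.2 uM final) as 0%. Cells seeded at 500 per well, RPMI + 10% FBS, 37 °C.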
For `C[C@]12CCC(=O)C=C1CC[C@@H]1[C@H]3CC[C@](C)(O)[C@@]3(C)CC[C@@H]12`, the cell viability, % of control (lower = more cytotoxic) was 95.2% [at 92.2 µM].

`COc1cc(OC)c(OC)cc1C=O`: the cell viability, % of control (lower = more cytotoxic) is 98.9%.

`CCC1(c2ccc(N)cc2)CCC(=O)NC1=O` (stereo not drawn): the cell viability, % of control (lower = more cytotoxic) was 153%.

Source of the values: PubChem BioAssay (NCATS).
